# Source: PubChem BioAssay AID2783 (National Center for Advancing Translational Sciences (NCATS), 2010)
# Inconclusive results are not listed. The source made the active and inactive calls. Calls come from the whole dose curve; as a rule, active = well fitted inhibition curve with a large enough effect in the polarisation, with a control signal flat (not every such curve was filed as active); inconclusive = small, poorly fitted or top-dose-only effect, or effect the other way, or a change in a side signal; inactive = no such curve, though single readings can be large or run the other way; the % refers to the polarisation.
# Target: Histone-lysine N-methyltransferase 2A (Homo sapiens) (UniProt Q03164)
# Test: Confirmation of Inhibitors Targeting the Menin-MLL Interaction in MLL Related Leukemias: Competition With Fluorescein Labeled MLL-derived Peptide
# Details: Fluorescence polarization, fluorescein-MLL peptide displacement from menin
# From the text: qHTS Assay for Inhibitors Targeting the Menin-MLL Interaction in MLL Related Leukemias
# NIH Chemical Genomics Center [NCGC]
# NIH Molecular Libraries Probe Centers Network [MLPCN]
# Assay Submitter (PI): Jolanta Grembecka, Tomasz Cierpicki, University of Virginia
# Translocations of the MLL (Mixed Lineage Leukemia) gene are frequently found in human leukemias affecting both children and adults. Fusion of MLL to one of more than 60 genes results in generation of oncogenic proteins upregulating Hox genes, which are vital to blood cell development. Patients harboring fusion of the MLL gene suffer from aggressive leukemias and respond poorly to available therapies. All of the oncogenic fusion proteins have a preserved N-terminal fragment of MLL that has been identified to interact with menin. It has been recently discovered that association with menin is critical to the leukemogenic activity of the MLL fusion oncoproteins. Selective targeting of the menin-MLL interaction could provide an attractive therapeutic approach to develop novel drugs for MLL-related leukemias. Small molecules blocking the menin-MLL interaction should reverse the oncogenic potential of MLL fusion proteins.
# We have developed and optimized a fluorescence polarization-based assay for the identification of Menin-MLL inhibitors. […]
# 5. Read fluorescence polarization for each label using the PerkinElmer Envision. […]
# Potency is the fitted concentration of half-maximal effect.
# Sequence of Histone-lysine N-methyltransferase 2A (Homo sapiens) (Q03164 whole entry, looked up): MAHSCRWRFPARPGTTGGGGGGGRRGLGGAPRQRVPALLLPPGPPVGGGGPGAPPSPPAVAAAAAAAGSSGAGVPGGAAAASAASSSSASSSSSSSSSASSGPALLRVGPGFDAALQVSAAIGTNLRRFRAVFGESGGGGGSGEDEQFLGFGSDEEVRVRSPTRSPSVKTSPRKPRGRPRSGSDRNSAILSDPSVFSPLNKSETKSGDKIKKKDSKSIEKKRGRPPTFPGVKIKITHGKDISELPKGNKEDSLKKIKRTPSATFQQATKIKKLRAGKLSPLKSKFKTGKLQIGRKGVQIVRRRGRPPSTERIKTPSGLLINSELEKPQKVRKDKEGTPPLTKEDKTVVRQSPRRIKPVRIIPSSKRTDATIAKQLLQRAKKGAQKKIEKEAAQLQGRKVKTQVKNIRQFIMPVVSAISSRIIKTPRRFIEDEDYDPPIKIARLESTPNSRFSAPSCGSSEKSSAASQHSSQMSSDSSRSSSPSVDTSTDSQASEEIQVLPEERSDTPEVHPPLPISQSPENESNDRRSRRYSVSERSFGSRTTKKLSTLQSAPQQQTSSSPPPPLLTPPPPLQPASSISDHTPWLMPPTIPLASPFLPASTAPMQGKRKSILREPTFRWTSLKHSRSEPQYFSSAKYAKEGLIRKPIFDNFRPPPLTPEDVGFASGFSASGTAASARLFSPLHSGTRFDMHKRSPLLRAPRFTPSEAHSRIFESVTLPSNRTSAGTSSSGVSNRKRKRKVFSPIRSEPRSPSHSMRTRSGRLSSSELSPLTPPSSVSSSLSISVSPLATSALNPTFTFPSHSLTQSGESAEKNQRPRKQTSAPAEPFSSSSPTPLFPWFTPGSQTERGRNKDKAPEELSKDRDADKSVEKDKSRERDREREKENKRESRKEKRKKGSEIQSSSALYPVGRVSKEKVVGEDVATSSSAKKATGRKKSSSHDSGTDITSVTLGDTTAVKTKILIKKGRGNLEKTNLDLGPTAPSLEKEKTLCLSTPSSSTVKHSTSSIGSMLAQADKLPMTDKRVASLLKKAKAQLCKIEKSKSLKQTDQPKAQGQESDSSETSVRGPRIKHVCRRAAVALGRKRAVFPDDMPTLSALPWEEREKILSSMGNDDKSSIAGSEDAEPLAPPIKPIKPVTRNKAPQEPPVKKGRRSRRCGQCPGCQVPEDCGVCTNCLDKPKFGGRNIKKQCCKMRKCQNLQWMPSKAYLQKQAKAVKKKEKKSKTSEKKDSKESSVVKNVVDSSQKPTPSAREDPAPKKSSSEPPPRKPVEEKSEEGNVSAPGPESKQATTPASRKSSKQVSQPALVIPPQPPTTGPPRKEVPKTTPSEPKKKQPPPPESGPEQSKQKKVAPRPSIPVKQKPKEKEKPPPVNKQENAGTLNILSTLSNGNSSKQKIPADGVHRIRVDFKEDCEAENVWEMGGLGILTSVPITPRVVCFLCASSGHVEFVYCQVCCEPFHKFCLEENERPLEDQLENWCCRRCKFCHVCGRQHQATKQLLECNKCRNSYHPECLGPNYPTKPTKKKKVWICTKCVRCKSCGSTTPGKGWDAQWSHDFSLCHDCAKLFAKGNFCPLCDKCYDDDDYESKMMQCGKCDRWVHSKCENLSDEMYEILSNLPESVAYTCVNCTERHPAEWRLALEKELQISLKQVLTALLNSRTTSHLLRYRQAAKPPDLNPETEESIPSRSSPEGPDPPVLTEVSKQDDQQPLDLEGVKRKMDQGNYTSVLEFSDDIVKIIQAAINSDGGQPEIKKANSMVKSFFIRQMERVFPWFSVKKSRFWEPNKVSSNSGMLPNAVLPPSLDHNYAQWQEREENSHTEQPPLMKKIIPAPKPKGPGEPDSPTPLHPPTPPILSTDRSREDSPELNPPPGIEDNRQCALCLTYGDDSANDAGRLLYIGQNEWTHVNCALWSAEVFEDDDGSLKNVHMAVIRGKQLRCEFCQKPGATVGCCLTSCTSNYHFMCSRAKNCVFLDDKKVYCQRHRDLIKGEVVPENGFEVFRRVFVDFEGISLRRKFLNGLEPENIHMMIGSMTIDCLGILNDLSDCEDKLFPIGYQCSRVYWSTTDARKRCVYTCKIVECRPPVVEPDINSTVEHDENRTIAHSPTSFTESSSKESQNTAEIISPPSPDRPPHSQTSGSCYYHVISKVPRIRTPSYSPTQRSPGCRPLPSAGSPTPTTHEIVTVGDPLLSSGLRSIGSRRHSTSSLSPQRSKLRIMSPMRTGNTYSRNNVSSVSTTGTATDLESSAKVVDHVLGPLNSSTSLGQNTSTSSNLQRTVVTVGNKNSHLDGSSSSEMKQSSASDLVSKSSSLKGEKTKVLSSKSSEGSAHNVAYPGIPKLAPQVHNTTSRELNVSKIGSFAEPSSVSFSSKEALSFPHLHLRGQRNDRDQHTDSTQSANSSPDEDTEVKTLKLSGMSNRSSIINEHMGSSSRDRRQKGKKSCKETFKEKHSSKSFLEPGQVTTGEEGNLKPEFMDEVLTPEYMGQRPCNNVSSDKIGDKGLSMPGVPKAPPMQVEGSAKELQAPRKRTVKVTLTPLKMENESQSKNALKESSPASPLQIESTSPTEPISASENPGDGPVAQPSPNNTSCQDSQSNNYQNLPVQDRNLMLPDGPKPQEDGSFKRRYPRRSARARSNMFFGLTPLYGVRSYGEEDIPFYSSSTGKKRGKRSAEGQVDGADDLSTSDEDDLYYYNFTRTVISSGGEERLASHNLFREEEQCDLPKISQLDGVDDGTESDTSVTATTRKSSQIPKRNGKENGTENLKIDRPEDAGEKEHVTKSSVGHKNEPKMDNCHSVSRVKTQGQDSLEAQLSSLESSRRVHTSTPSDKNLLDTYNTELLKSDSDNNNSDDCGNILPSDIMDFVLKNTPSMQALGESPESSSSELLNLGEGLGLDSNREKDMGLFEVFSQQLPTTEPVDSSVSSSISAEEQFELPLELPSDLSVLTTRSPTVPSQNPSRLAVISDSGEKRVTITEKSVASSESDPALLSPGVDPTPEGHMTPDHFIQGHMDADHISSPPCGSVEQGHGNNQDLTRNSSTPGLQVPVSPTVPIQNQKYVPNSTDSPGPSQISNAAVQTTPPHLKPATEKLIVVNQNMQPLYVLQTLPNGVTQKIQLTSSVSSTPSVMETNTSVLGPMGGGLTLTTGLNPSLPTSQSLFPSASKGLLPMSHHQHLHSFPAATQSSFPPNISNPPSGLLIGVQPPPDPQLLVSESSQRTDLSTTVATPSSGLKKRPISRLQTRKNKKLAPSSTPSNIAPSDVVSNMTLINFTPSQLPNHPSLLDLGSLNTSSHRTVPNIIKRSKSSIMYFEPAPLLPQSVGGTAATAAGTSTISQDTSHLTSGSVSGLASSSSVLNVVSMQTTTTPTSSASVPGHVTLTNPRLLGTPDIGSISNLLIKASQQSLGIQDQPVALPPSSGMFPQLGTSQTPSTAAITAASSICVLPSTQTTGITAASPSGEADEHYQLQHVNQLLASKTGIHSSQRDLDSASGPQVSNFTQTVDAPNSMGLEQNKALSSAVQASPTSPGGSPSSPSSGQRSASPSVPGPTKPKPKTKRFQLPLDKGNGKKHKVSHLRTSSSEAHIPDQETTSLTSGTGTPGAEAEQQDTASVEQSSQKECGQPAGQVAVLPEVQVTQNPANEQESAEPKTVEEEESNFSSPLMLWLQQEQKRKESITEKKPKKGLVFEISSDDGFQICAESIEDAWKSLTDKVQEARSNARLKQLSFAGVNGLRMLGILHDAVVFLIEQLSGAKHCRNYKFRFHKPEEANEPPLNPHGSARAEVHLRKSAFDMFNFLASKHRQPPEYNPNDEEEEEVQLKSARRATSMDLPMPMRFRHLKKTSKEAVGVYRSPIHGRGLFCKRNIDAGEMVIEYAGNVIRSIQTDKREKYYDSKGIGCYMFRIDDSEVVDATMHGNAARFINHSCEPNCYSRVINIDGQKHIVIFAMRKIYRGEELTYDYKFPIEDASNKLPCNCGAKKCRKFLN
compound,measurement,value
c1cc2cc(c1)C[n+]1ccc(c3ccccc31)NCc1ccc(cc1)CNc1cc[n+](c3ccccc13)C2,Potency,126 µM (active)
